Experimental data reported in PubChem BioAssay (NCATS).
Inconclusive results are not listed. Unmarked numbers belong to inactive results. The source made the active and inactive calls. Calls come from the whole dose curve; as a rule, active = well fitted inhibition curve with a large enough effect; inconclusive = small, poorly fitted or top-dose-only effect; inactive = no such curve, though single readings can be large or run the other way.

test: qHTS assay to identify inhibitors of the type 1 interferon - major histocompatibility complex class I in skeletal muscle: Counter screen cell viability and HiBit confirmation (AID 1347412); settings: iHSKM muscle cells + IFN-b, HiBiT or CellTiter-Glo, 24 h; HiBiT; note: nearly all actives have a fitted effect of over 60% in size
Procedure, shortened: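 HLA-B*08:01–HiBiT knock-in immortalized human myoblasts (C25cl48) stimulated with 4.0 ng/ml human IFN-beta and dosed with compound in a 12-point 1:3 titration (top final 46 uM). After 24 hrs at 37 C, HiBiT lytic luminescence or CellTiter Glo ATP read out.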
% is set by controls: 0 for no effect and ±100 for the full control effect; potency is the fitted concentration of half-maximal effect.

Structure (SMILES) | Potency
COc1ccc(-c2cc3nccn3c(Nc3ncccc3C(N)=O)n2)cc1OC | 7.87 µM (active)
Cc1cnc(Nc2cccc(CN3CCOCC3)c2)nc1Nc1cccc(S(=O)(=O)NC(C)(C)C)c1 | 7.01 µM (active)
Cc1cccc(Nc2nc(N[C@@H]3CCCC[C@H]3N)ncc2C(N)=O)c1 | 15.7 µM (active)
CC(C)Oc1cc(Nc2nc(N[C@@H](C)c3ccc(F)cn3)ncc2Cl)[nH]n1 | 9.91 µM (active)
COc1cc2nccc(Oc3ccc(NC(=O)Nc4ccc(F)cc4F)c(F)c3)c2cc1OC | 8.83 µM (active)
CC1(C)CC(=O)c2c(C(F)(F)F)nn(-c3ccc(C(N)=O)c(NC4CCC(O)CC4)c3)c2C1 (stereo not given) | 0.0701 µM (active)
Nc1ncnc2c1c(-c1cccc(OCc3ccccc3)c1)cn2C1CC(CN2CCC2)C1 (stereo not given) | 22.2 µM (active)
CC1(COc2ccc3c(c2)ncn3-c2ccc3cccc(N4CCC(N)CC4)c3n2)COC1 | 3.52 µM (active)
COc1c(C)cnc(Cn2cnc3c(Cl)nc(N)nc32)c1C | 0.222 µM (active)

same assay, conditions: iHSKM muscle cells + IFN-b, HiBiT or CellTiter-Glo, 24 h; HiBiT; at 45.9 µM (top of the series)

Structure (SMILES) | activity change, negative = inhibition [%]
CNC(=O)c1cc(Oc2ccc(NC(=O)Nc3ccc(Cl)c(C(F)(F)F)c3)c(F)c2)ccn1 | -24.1
OC(c1cc(C(F)(F)F)nc2c(C(F)(F)F)cccc12)C1CCCCN1 (stereo not given) | -11.4
CNC(=O)c1ccc2c(C(=Nc3cccc(CN(C)C)c3)c3ccccc3)c(O)[nH]c2c1 | -0.844
C[C@@H](NC(=O)c1ncnc(N)c1Cl)c1ncc(C(=O)Nc2cc(C(F)(F)F)c(Cl)cn2)s1 | -24.2

same assay, conditions: iHSKM muscle cells + IFN-b, HiBiT or CellTiter-Glo, 24 h; Viability

Structure (SMILES) | Potency
COc1cc2nccc(Oc3ccc(NC(=O)Nc4ccc(F)cc4F)c(F)c3)c2cc1OC | 7.87 µM (active)
COc1ccc(-c2ccc3ncc4c(c3c2)n(-c2ccc(N3CCNCC3)c(C(F)(F)F)c2)c(=O)n4C)cn1 | 4.43 µM (active)
CC1(COc2ccc3c(c2)ncn3-c2ccc3cccc(N4CCC(N)CC4)c3n2)COC1 | 27.9 µM (active)
CN(C)CCN(C)C(=O)c1ccc(NC(=O)Nc2ccc(-c3nc(N4CCOCC4)c4ccn(CC(F)(F)F)c4n3)cc2)cc1 | 1.11 µM (active)

same assay, conditions: iHSKM muscle cells + IFN-b, HiBiT or CellTiter-Glo, 24 h; Viability; at 45.9 µM (top of the series)

Structure (SMILES) | activity change, negative = inhibition [%]
COc1ccc(-c2cc3nccn3c(Nc3ncccc3C(N)=O)n2)cc1OC | -22.4
CNC(=O)c1cc(Oc2ccc(NC(=O)Nc3ccc(Cl)c(C(F)(F)F)c3)c(F)c2)ccn1 | 2.73
CC(C)(C)c1nc(-c2cccc(NS(=O)(=O)c3c(F)cccc3F)c2F)c(-c2ccnc(N)n2)s1 | 12.8
CCc1cc(-c2n[nH]c(C)c2-c2ccc3c(c2)OCCO3)c(O)cc1O | -3.79
OC(c1cc(C(F)(F)F)nc2c(C(F)(F)F)cccc12)C1CCCCN1 (stereo not given) | -12.8
CC(C)(O)CC(=O)NCCn1ccc2ncnc(Nc3ccc(Oc4cccc(C(F)(F)F)c4)c(Cl)c3)c21 | -19.7
Cc1ccccc1-n1c(Cn2nc(-c3cccc(O)c3)c3c(N)ncnc32)nc2cccc(C)c2c1=O | 7.45
O=C(Nc1cccc(Cl)c1)Nc1ncc(CCNc2ncnc3ccsc23)s1 | 8.48
Fc1ccc(CNc2ncnc3ccc(F)cc23)cc1 | 2.98
O=C1CN2Cc3c(ccc(Cl)c3Cl)N=C2N1 | -3.92
NC1(C(=O)N[C@@H](CCO)c2ccc(Cl)cc2)CCN(c2ncnc3[nH]ccc23)CC1 | -19.1
CC(C)CNc1ccnc(NCc2csc(-c3ccccc3)n2)n1 | -28.7
CNC(=O)c1ccc2c(C(=Nc3cccc(CN(C)C)c3)c3ccccc3)c(O)[nH]c2c1 | -1.9
CC[C@H](CC#N)OC(=O)N[C@@H](C)c1cccc(NC(=O)Nc2ccc(-c3cnco3)c(OC)c2)c1 | -7.06
C[C@@H](NC(=O)c1ncnc(N)c1Cl)c1ncc(C(=O)Nc2cc(C(F)(F)F)c(Cl)cn2)s1 | -2.15
NS(=O)(=O)c1ccc(Nc2nc(OCC3CCCCC3)c3[nH]cnc3n2)cc1 | -13.9
CNC(=O)c1cc(COc2nnc(Nc3ccc(Cl)cc3)c3ccoc23)ccn1 | -24.9
COc1ccc2nc3cc(Cl)ccc3c(Nc3cc(CN4CCCC4)c(O)c(CN4CCCC4)c3)c2n1 | -8.41
